Screening results from PubChem.
The list is not random: actives were taken first. Their share in the collection is about 9.4%.
Rab9 promoter act: activates the Rab9 promoter; Huh7 Rab9 promoter-luciferase reporter, luminescence, 24 h; Potency, µM (titrated, usually from 9.22 µM), for the others: at the highest dose activation, negative = inhibition, hits mostly activators; 2.8% of 320,000 active; further: % of control where 0% means no effect; nearly all actives have a fitted effect of over 60% in size
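Luciferase signal after 10 min detection reagent at ambient indicates Rab9 promoter upregulation; stably transfected Huh7 cells were treated 24 h with compound in DMSO at 37 °C, 5% CO2.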
SMN2 splice enh: enhancers of SMN2 splice variant expression; HEK293 SMN2-luciferase splicing reporter, luminescence, 30-36 h; Potency, µM (top dose mostly 46.1 µM), inactives show at the top dose activity change, positive = activation, usual class: activators; 2.8% of 210,000 active; further: % of control where 0% means no effect; nearly all actives have a fitted effect of over 55% in size
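qHTS luciferase splicing reporter: luminescence rises when SMN2 exon 7 is included in transfected HEK293 cells. Compound exposure lasted 30-36 h at 37C, with 4.5 mM final sodium butyrate as control, followed by a ONE-Glo read.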
ELG1 repair inh: inhibitors of ELG1-dependent DNA repair in HEK293T cells; HEK293T ELG1-luciferase reporter, luminescence, 16 h; DNA damage induced by 5-fluorouridine; Potency, µM (series often up to 46.1 µM), for the others: at the highest dose activity change, negative = inhibition, actives largely listed as inhibitors; 2.3% of 330,000 active; AID 504467; further: on the % scale 0 is the no-effect control and ±100 the full control effect; nearly all actives have a fitted effect of over 55% in size
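In this reporter screen, reduction of luminescence relative to DMSO vehicle indicated activity. Compounds and 5-fluorouridine were added together to 2,000 cells per well, incubated for 16 hr at 37 °C, then developed with ONE-Glo.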
NPC1 prom act: activators of NPC1 promoter. Huh7 NPC1 promoter luciferase reporter, 24 h. Potency, µM (highest dose often 9.22 µM), for inactives: top-dose activation, actives largely listed as activators. 2.4% of 320,000 active; further: % of control where 0% means no effect; nearly all actives have a fitted effect of over 60% in size
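Huh7 reporter cells (NPC1 promoter driving luciferase) are dosed with compound for 24 h at 37 °C, 5% CO2; luciferase detection reagent is then added and luminescence measured after 10 min at ambient temperature.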
ELG1 genotox: inducers of genotoxicity in HEK293T ELG1-luciferase cells | AID 504466 | Potency, µM (doses to about 46 µM), for the others: at the highest dose activity change, positive = activation, usual class: activators | 1.3% of 330,000 active | HEK293T ELG1-luciferase reporter, luminescence, 16 h; further: % of control where 0% means no effect; nearly all actives have a fitted effect of over 60% in size
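16 hr compound incubation (37 °C, 5% CO2) of HEK293T cells carrying luciferase-tagged ELG1; luciferase then measured by ONE-Glo luminescence after 30 min at RT.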
FLuc modulator: firefly luciferase modulation, counter-screen for miR-21 project; P08659; purified FLuc, Km substrates, luminescence inhibition; Potency, µM (highest dose often 57.5 µM), without a hit: at the top dose activity change, negative = inhibition, most hits filed as inhibitors; 6.9% of 360,000 active;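 further: plate controls were vehicle for no effect and reference inhibitor for full effect; nearly all actives have a fitted effect of over 55% in size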
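Purified P. pyralis luciferase, 10 nM final, with Km-level 10 uM D-luciferin and 10 uM ATP in 50 mM Tris acetate pH 7.5, 10 mM Mg acetate, 0.01% Tween-20, 0.05% BSA; 6-point qHTS titration about 60 µM downward; luminescence read.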
ELG1 FLuc counter: luciferase inhibition in cell-free luciferin readout for ELG1 hits. shares compounds with ELG1 repair inh. cell-free firefly luciferase luminescence counter-screen, ViewLux. Potency, µM (top dose mostly 46.1 µM), for inactives: at the highest dose activity change, negative = inhibition, most hits filed as inhibitors. 3% of 350 active. AID 624247; further: on the % scale 0 is the no-effect control and ±100 the full control effect
ELG1-Luc inh: confirmation of human ELG1-dependent DNA repair inhibitors | shares compounds with ELG1 repair inh | HEK293T ELG1-luciferase levels, luminescence; cells co-treated with 5-fluorouridine | Potency, µM (series often up to 46.1 µM), without a hit: at the top dose activity change, negative = inhibition, hits mostly inhibitors | 68% of 670 active | AID 624248; further: on the % scale 0 is the no-effect control and ±100 the full control effect; nearly all actives have a fitted effect of over 55% in size
ELG1-Luc MMS: confirmation of human ELG1 repair inhibitors, MMS stimulated; shares compounds with ELG1 repair inh; HEK293T luciferase-tagged ELG1 level, MMS stimulated; Potency, µM (series often up to 46.1 µM), inactives show top-dose activity change, negative = inhibition, most hits filed as inhibitors; 53% of 670 active; AID 624249; further: on the % scale 0 is the no-effect control and ±100 the full control effect; nearly all actives have a fitted effect of over 60% in size
ELG1 5-FU: confirmation of ELG1 repair inhibitors: viability with 5FU; shares compounds with ELG1 repair inh; cell viability with 5-FU, ELG1-dependent repair; Potency, µM (highest dose often 46.1 µM), without a hit: top-dose activity change, negative = viability loss, actives largely listed as cytotoxic; 670 tested, under 10 active; AID 624250;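 further: ELG1-luc HEK293T cells cotreated with 5-fluorouridine at 10 µM final; viability measured 16 h after compound addition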
ELG1 MMS cell: confirmation of ELG1 repair inhibitors: viability with MMS; AID 624251; Potency, µM (highest dose often 46.1 µM), without a hit: at the highest dose activity change, negative = viability loss, actives largely listed as cytotoxic; shares compounds with ELG1 repair inh; 33% of 670 active; Cell viability with MMS, ELG1-dependent DNA repair;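 further: ELG1-luc HEK293T cells co-treated with 10 µM MMS; viability read 16 h after compound addition; on the % scale 0 is the no-effect control and ±100 the full control effect; nearly all actives have a fitted effect of over 60% in size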
Cell viab unstim: affects unstimulated cell viability, ELG1 hit counter-screen; shares compounds with ELG1 repair inh; cell viability counter-screen, unstimulated, luminescence; Potency, µM (titrated, usually from 45.9 µM), for inactives: at the highest dose activity change, negative = loss of viability, hits mostly cytotoxic; 8% of 900 active; AID 624252;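 further: compound exposure lasted 16 hours before reading; on the % scale 0 is the no-effect control and ±100 the full control effect; nearly all actives have a fitted effect of over 55% in size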
FLuc biochem: counter-screen for ELG1 repair inhibitors: firefly luciferase inhibition; shares compounds with ELG1 repair inh; purified firefly luciferase, luminescence counter-screen; Potency, µM (series often up to 57.5 µM), inactives show at the highest dose activity, negative = inhibition, actives largely listed as inhibitors; 10% of 350 active; further: on the % scale 0 is the no-effect control and ±100 the full control effect
* hit, by the source's call; ? = inconclusive; nt = not tested or not shown; [ ] = dose if it differs, or a comment. The call rests on the fitted dose curve; in most records, active means well fitted curve in the direction sought with a large enough effect; inconclusive means small, poorly fitted or top-dose-only effect, or another doubt; inactive means no such curve, though single readings can be large; an effect the other way counts as inactive or inconclusive. Potency means the concentration at half of the fitted maximal effect.

SMILES	Rab9 promoter act	SMN2 splice enh	ELG1 repair inh	NPC1 prom act	ELG1 genotox	FLuc modulator	ELG1-Luc inh	ELG1-Luc MMS	ELG1 5-FU	ELG1 MMS cell	Cell viab unstim	others
CC(=O)c1ccc(NC(=O)c2cccc(NC(=O)N3CCSc4ncccc43)c2)cc1	nt	nt	nt	nt	nt	4%	nt	nt	nt	nt	nt
CC(=O)n1cc([C@@H]2C=C(C(=O)N3CCN(Cc4ccc5c(c4)OCO5)CC3)O[C@H](OCCCCO)C2)c2ccccc21	1%	nt	18µM*	2%	-10%	0%	?	8%	-6%	-16%	?	ELG1 FLuc counter=-9%;FLuc biochem=-16%
COc1cccc(C(=O)NCC(=O)N/N=C/c2cccnc2)c1	0%	nt	10%	-2%	2%	3%	nt	nt	nt	nt	nt
O=C(Nc1nccs1)c1cc(Cl)nc2ccccc12	1%	nt	-21%	-4%	-4%	-4%	nt	nt	nt	nt	nt
COc1cc(C(=O)NCC(c2cccs2)S(=O)(=O)c2ccc(F)cc2)cc(OC)c1OC (centres undefined)	nt	nt	nt	nt	nt	-10%	nt	nt	nt	nt	nt
CCC(C)(C)C1CCc2nc3ccccc3c(C(=O)OC(C)C(=O)Nc3c(C)n(C)n(-c4ccccc4)c3=O)c2C1 (centres undefined)	-5%	-21%	4.1µM*	-7%	-8%	-17%	2.2µM*	25µM*	?	3%	?
CC(=O)Nc1cccc(NS(=O)(=O)c2cc3c4c(c2)CCN4C(=O)CC3)c1	-3%	nt	6%	-6%	6%	-1%	nt	nt	nt	nt	nt
CC1CCN(S(=O)(=O)c2ccc3c(c2)N(CC(=O)N(C)Cc2ccccc2)C(=O)CO3)CC1	nt	nt	nt	nt	nt	7%	nt	nt	nt	nt	nt
CN1/C(=C\C(=O)C[n+]2ccc3ccccc3c2)C(C)(C)c2ccccc21	-21%	-49%	1.2µM*	-37%	-8%	0%	?	2µM*	-6%	2.8µM*	?
Cc1ccc(O)c(-c2cc(-c3ccccc3C)[nH]n2)c1	-1%	27%	?	-3%	1%	?	nt	nt	nt	nt	nt
C=C(C)COc1ccc(-c2[nH]ncc2-c2ccc(OC)cc2)c(O)c1	0%	nt	?	1%	-15%	-19%	nt	nt	nt	nt	nt
CCN(CC)Cc1c(O)ccc2c([N+](=O)[O-])c(C)n(-c3ccc(OC)cc3)c12	-4%	-19%	2.3µM*	1%	-14%	?	4µM*	?	-7%	-9%	-14%
NC1CONC1=O (centres undefined)	4%[46.1 µM]	-1%	nt	1%[46.1 µM]	nt	nt	nt	nt	nt	nt	nt
O=C(N/N=C/c1sc(N2CCOCC2)nc1-c1ccccc1)c1cccc(S(=O)(=O)N2CCOCC2)c1	-43%	nt	4.6µM*	-38%	-11%	0%	4µM*	6.3µM*	0%	?	?
COCCn1c(C)cc(C(=O)COC(=O)CNC(=O)c2ccccc2)c1C	-4%	3%	?	-2%	11%	?	nt	nt	nt	nt	nt
c1ccc(SCc2cn(C[C@H]3CC[C@@H]([C@@H]4CC[C@H](Cn5cc(CSc6ccccc6)nn5)O4)O3)nn2)cc1	1%	nt	2.1µM*	2%	-7%	-2%	28µM*	28µM*	?	12%	-21%
CC(=O)N1c2ccc(S(=O)(=O)NCCC(=O)NCc3ccc(N(C)C)cc3)cc2CC1C (centres undefined)	0%	nt	4.6µM*	-2%	1%[9.26 µM]	0%	13µM*	-16%	?	10%	4%
COc1cc(-c2nc3nc[nH]n3c2Nc2ccc(C(C)C)cc2)ccc1O	nt	-3%	nt	nt	nt	?	nt	nt	nt	nt	nt
CCc1ccc(CNC(=O)CSCc2cnn(-c3ccccc3)c2-n2cccc2)cc1	nt	-3%	nt	nt	nt	-17%	nt	nt	nt	nt	nt
CCOC(=O)c1c(C)[nH]c(C(=O)C(C)Cl)c1C (centres undefined)	-2%	-12%	6%	-9%	-3%	1%	nt	nt	nt	nt	nt
Cc1cc(C(=O)Nc2ccc(Br)cn2)sc1C	2.2µM*	nt	?	1µM*	?	nt	nt	nt	nt	nt	?
CC(/C=N/n1c(-c2ccncc2)n[nH]c1=S)=C\c1ccco1	2%	nt	2.6µM*	25%	-12%	-7%	13µM*	6.3µM*	-2%	-23%	-2%
COCCCNC(=O)CC(=O)N/N=C\c1ccc(SC)cc1	-3%	nt	11%	-7%	1%	-2%	nt	nt	nt	nt	nt
CC(Sc1nnc(NC2CC2)s1)C(=O)Nc1ccc(S(N)(=O)=O)cc1 (centres undefined)	nt	nt	3%	nt	1%	nt	nt	nt	nt	nt	nt
CCn1c(=NC(=O)c2ccc(S(=O)(=O)N(C)C)cc2)sc2cccc(OC)c21	-1%	-23%	?	-12%	-1%	-6%	nt	nt	nt	nt	nt
Cc1noc(C)c1C(=O)N1CCC2(CC1)CN(Cc1cc(C(F)(F)F)cc(C(F)(F)F)c1)C2	nt	2%	nt	nt	nt	nt	nt	nt	nt	nt	nt
